# Reference: PubChem BioAssay (NCI)
# This is part of a sample that, as a whole, favours compounds with a hit. Of some 83,000 tested, about 20% had one in any assay.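 Each cell line was grown in a 96-well plate and treated with one concentration of compound for 48 hours. Values below 10 were considered active.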 Unmarked numbers belong to inactive results. Active and inactive are the calls of the source.
# Test system: T-47D breast
# Assay: NCI-60 one-dose screen, 48 h (100 = growth as untreated, 0 = no growth, -100 = all killed)
# Settings: 10 µM unless noted
row,Structure (SMILES),growth
1,Cc1ncc(C(=O)Nc2ccc(CN3CCN(C)CC3)c(C(F)(F)F)c2)cc1C#Cc1cnc(N)c2ncccc12,51.4%
2,COc1ccc(C(=O)N2c3ccccc3Sc3ccccc32)c(C(F)(F)F)c1,52.3%
3,Cc1ccc(Cl)cc1NC(=O)c1sc2nc3c(cc2c1N)C(=O)CCC3,82.9%
4,Oc1c(CN2CCCC2)cc(CSCc2ccccc2)c2cccnc12,-3.02% (active)
5,CCOC(=O)CC1CSC(Nc2ccccc2)=N1 (stereo not given),87.9%
6,C#CCNC(=O)[C@]1(C)CCC[C@@]2(C)[C@H]1CC=C1C=C(C(C)C)CC[C@@H]12,85.2%
7,CCCCNC(=O)Oc1ccc(/C(=C(/C)Cc2ccc(OC)cc2)c2ccc(OCCN3CCCCC3)cc2)cc1,37.9%
8,COc1cccc(/C=C/C(=O)c2cc3c(N)c(C(=O)Nc4cccc5ccccc45)sc3nc2C)c1,32.3%
9,COc1cc2c(cc1OCCCCN1CCN(C(=S)SCCC(C#N)(c3ccccc3)c3ccccc3)CC1)N=C[C@@H]1CCCN1C2=O,-13.3% (active)
10,CN1C(=O)/C(=C/c2ccc(C(=O)Nc3ncc(Cc4cccc(Cl)c4)s3)cc2)SC1=S,42.7%
11,Cc1ccc(C(=O)c2ccc(CC(=O)NN3C(=O)c4ccccc4C3=O)n2C)cc1,98.3%
12,Cn1c(=O)c2[nH]c(SCC(=O)Nc3ccc(C(=O)/C=C/c4ccccc4Cl)cc3)nc2n(C)c1=O,92.4%
13,Nc1[nH]c(=S)nc2oc(-c3ccccc3)c(-c3ccccc3)c12,96.8%
14,O=S(=O)(Oc1ccc(Br)cc1)c1ccc(Cl)cc1,88.5%
15,COC(=O)N1CC(Oc2ccccn2)C2CC1c1ccccc1O2 (stereo not given),99.9%
16,COc1ccc(/C(C)=C(\c2ccc(Cl)cc2)c2ccc(OCCN3CCCCC3)cc2)cc1,48.1%
17,Cc1ccc2nc(-c3ccc(C(=O)NNC(=S)Nc4ccccc4)cc3)[nH]c2c1,86.3%
18,O=S(=O)(NCCCNc1nccc(-c2c(-c3cccc(F)c3)nc3occn23)n1)c1ccc(F)cc1,6.92% (active)
19,Cc1nc2sc(C(=O)Nc3cccc(Br)c3C)c(N)c2cc1C(O)c1ccccc1 (stereo not given),25.3%
20,CC1(C)N=C(N)N=C(N)N1c1ccc(CCCCc2ccccc2)c(Cl)c1,15.8%

row,Structure (SMILES),growth
1,CCCCNC(=O)c1cc([N+](=O)[O-])cc(C2CCCCC2)c1O,12%
2,O=C(CCCCCNC(=O)c1cc(=O)c(O)co1)Nc1ccccc1,104%
3,CCOC(=O)c1c(C)nc2ccccc2c1/C=C/c1ccccc1,25.7%
4,COc1cccc(-c2cc(-c3cccc(Cl)c3)c(C#N)c(=O)[nH]2)c1,80.1%
5,CN(CCCNC(=O)CCOCCOCCOCCNC(=O)Cc1ccc2ccc3cccc4ccc1c2c34)CCCNc1cc(-c2ccc3ccccc3c2)nc2ccccc12,-80.9% (active)
6,Cc1ccc2nc(/C(C#N)=C(/CCCO)NC(Cc3ccccc3)C(=O)OCc3ccccc3)[nH]c(=O)c2c1 (stereo not given),93%
7,NS(=O)(=O)c1ccc(-c2cc(-c3nnc(SCC(=O)Nc4ccc(C(=O)/C=C/c5ccc(Cl)cc5)cc4)n3-c3ccccc3)c3ccccc3n2)cc1,79.9%
8,COC(=O)c1cc(Br)ccc1O,119%
9,COc1ccc(-c2cc(-c3ccccc3)nc(N3CCN(CCNc4ccnc5cc(Cl)ccc45)CC3)n2)cc1,-48% (active)
10,CCCCNC(=O)Oc1ccc(/C(=C(/C)Cc2ccc(OC)cc2)c2ccc(OCCN3CCCCCC3)cc2)cc1,38.8%
11,O=C(N=Nc1c(O)[nH]c2ccccc12)Nc1ccc(F)cc1,66.2%
12,O=[N+]([O-])c1ccc(-c2cn3nc(-c4c[nH]c5ccccc45)sc3n2)cc1,64.8%
13,CN(C)c1ccc(/C=C(\C#N)c2cc3ccccc3[nH]2)cc1,36.1%
14,CC(=O)/C(=C/c1ccc([N+](=O)[O-])cc1)C(=O)c1ccccc1,67.6%
15,CCOC(=O)c1nn(CC(O)c2ccccc2)c(NC(=O)Nc2cccc(F)c2)c1C (stereo not given),90.1%
16,CO[C@H](C(=O)[C@@H](O)[C@@H](C)O)[C@@H]1Cc2cc3cc(O[C@H]4C[C@@H](O[C@H]5C[C@@H](O)[C@H](O)C(C)O5)[C@H](O)C(C)(O)O4)cc(O)c3c(O)c2C(=O)[C@H]1O[C@H]1C[C@@H](O[C@H]2C[C@@H](O[C@H]3C[C@@H](OC)[C@H](O)C(C)O3)[C@@H](O)C(C)O2)[C@H](O)C(C)O1 (stereo not given in full),13.5%
17,CCN(CC)CCCN1C(=O)c2c(c(C)c3c(oc4ccc(O)cc43)c2C)C1=O,87.2%
18,O=C(Nc1ccccc1N1CCCC1=O)c1oc2ccc(F)cc2c1-c1cnn(-c2ccccc2)c1,35.4% [50 µM]
19,O=C(C1CCCCC1)[C@@H]1[C@]2(C(=O)NC3CCCCC32)[C@@H]2CCCN2[C@@]12C(=O)NC1CCC(Cl)CC12 (stereo not given in full),-69% [100 µM] (active)
20,C=C(C)[C@@H]1CC[C@]2(COC(C)=O)CC[C@]3(C)[C@H](CC[C@@H]4[C@@]5(C)CCCN(C(C)=O)C(C)(C)[C@@H]5CC[C@]43C)[C@@H]12,10.9%
